# Test results reported in the supplement of paper PMC9694430.
# Columns and labels:
# Assay in all cases: thermal shift delta Tm vs DMSO control; higher = stronger stabilization (binding)
# Settings in all cases: 12.5 µM; protein concentration 2 µM
# [1] = compound: C/C(O)=C(\C#N)C(=O)Nc1cc(Br)ccc1Br
# Outline: (§1)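 Rice kinase domain constructs were expressed in E. coli, purified, and tested by differential scanning fluorimetry with compound added in DMSO. Each well of a 96-well plate held 19.5 μl of 2 μM kinase in 100 mM potassium phosphate pH 7.5, 150 mM NaCl, 10% glycerol and 5 × SYPRO Orange, and fluorescence was read from 25°C to 95°C at 0.05°C/s. The melting temperature shift is the mean of triplicates, taken against protein with DMSO alone after Boltzmann fitting.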
# [2] = compound: CC(C)(C)c1cc(C=C(C#N)C#N)cc(Br)c1O
# Outline: as §1
# Tyrphostin 9 = compound: CC(C)(C)c1cc(C=C(C#N)C#N)cc(C(C)(C)C)c1O [Tyrphostin 9]
# Outline: as §1
# Aurora A Inhibitor I = compound: CCN1CCN(C(=O)Cc2ccc(Nc3ncc(F)c(Nc4ccc(C(=O)Nc5ccccc5Cl)cc4)n3)cc2)CC1 [Aurora A Inhibitor I]
# Outline: as §1
# Picropodophyllin (PPP) = compound: COc1cc([C@@H]2c3cc4c(cc3[C@H](O)[C@H]3COC(=O)[C@@H]23)OCO4)cc(OC)c1OC [Picropodophyllin (PPP)]
# Outline: as §1
# Anisomycin = compound: COc1ccc(C[C@H]2NC[C@H](O)[C@H]2OC(C)=O)cc1 [Anisomycin]
# Outline: as §1
# [3] = compound: COc1ccc(N(C(=O)Oc2c(C)cccc2C)c2ccnc(Nc3ccc(N4CCN(C)CC4)cc3)n2)c(OC)c1
# Outline: as §1
# [4] = compound: COc1ccc2c(c1)/C(=C/c1cnc[nH]1)C(=O)N2
# Outline: as §1
# [5] = compound: Cc1ccccc1-n1c(Cn2ncc3c(N)ncnc32)nc2cccc(C)c2c1=O
# Outline: as §1
# [6] = compound: Cn1cc(C2=C(c3cn(C4CCN(Cc5ccccn5)CC4)c4ccccc34)C(=O)NC2=O)c2ccccc21
# Outline: as §1
# [7] = compound: O=c1[nH]c2ccc(Cl)cc2c(N[C@@H]2CN3CCC2CC3)c1-c1nc2ccccc2[nH]1
# Outline: as §1
# Chain of LOC_OS04G41100-cb001 (as listed by the source): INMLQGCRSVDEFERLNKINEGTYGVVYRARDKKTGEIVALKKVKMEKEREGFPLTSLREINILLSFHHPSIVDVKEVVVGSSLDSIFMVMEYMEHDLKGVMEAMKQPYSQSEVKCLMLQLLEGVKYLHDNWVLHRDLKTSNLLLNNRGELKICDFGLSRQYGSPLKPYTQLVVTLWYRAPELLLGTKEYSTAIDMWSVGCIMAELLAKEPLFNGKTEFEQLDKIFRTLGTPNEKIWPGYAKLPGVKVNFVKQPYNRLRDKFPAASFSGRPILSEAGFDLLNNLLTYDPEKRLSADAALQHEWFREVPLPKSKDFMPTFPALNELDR
# Chain of LOC_OS06G16330-cb003 (as listed by the source): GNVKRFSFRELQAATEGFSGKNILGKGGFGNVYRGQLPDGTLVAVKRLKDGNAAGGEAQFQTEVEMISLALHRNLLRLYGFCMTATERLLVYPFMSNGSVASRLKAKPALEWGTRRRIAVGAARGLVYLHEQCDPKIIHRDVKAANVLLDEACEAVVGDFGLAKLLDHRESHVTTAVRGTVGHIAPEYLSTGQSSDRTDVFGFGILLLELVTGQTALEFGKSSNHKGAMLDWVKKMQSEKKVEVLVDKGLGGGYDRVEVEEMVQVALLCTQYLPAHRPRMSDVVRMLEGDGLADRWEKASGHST
Target,thermal shift delta Tm [1] [°C],thermal shift delta Tm [2] [°C],thermal shift delta Tm (Tyrphostin 9) [°C],thermal shift delta Tm (Aurora A Inhibitor I) [°C],thermal shift delta Tm (Picropodophyllin (PPP)) [°C],thermal shift delta Tm (Anisomycin) [°C],thermal shift delta Tm [3] [°C],thermal shift delta Tm [4] [°C],thermal shift delta Tm [5] [°C],thermal shift delta Tm [6] [°C],thermal shift delta Tm [7] [°C]
LOC_OS04G35114-cb001,1.21,0.3,0.89,3.75,0.21,0.57,1.64,6.97,0.13,1.31,5.95
LOC_OS04G41100-cb001,0.64,0.96,1.09,1.62,0.3,0.43,0.13,3.1,0.39,1.42,2.42
LOC_OS02G17970-cb001,1.08,2.06,3.2,0.33,0.61,0.2,0.79,0.72,-0.06,–,0.93
LOC_OS01G57100-cb003,1.78,-0.11,6.29,1.79,0.44,1.09,1.54,1.34,0.63,–,3.28
LOC_OS06G16330-cb003,1.18,2.32,0.83,8.9,0.19,-0.28,-0.04,5.39,-0.12,–,6.83
LOC_OS01G60700-cb002,1.75,1.51,4.79,0.71,0.4,0.15,1.33,0.77,0.02,3.52,1.41
LOC_OS07G07230-cb001,0.39,1.24,0.49,0.3,0.63,0.94,0.5,-0.03,0.41,0.68,0.14
LOC_OS03G12390-cb001,1.3,0.42,0.25,5.37,-0.2,-0.29,0.45,4.35,-0.25,0.52,4.7
LOC_OS04G57630-cb004,0.3,0.11,-0.37,4.13,0.26,0.15,0.3,1.58,-0.13,-0.06,1.43
LOC_OS01G01410-cb001,0.85,0.56,3.01,2.6,-0.11,0.63,0.04,2.18,0.73,–,3.66
LOC_OS05G43570-cb004,0.83,0.83,1.46,1.76,-0.21,0.46,0.38,0.79,0.31,1,1.44
LOC_OS02G45750-cb003,1.66,-0.03,0.99,3.48,0.36,1.18,2.08,7.07,-0.14,0.32,11.3
LOC_OS01G39600-cb002,0.11,3.42,–,3.74,-0.4,-0.07,-0.58,2.01,0.35,–,6.61
LOC_OS02G54510-cb004,0.42,0.85,0.47,1.31,0.14,0.56,0.56,0.44,0.08,0.65,1.44
LOC_OS01G51400-cb002,0.56,0.64,1.62,-0.05,-0.01,0.24,0.03,0.84,0.24,–,0.3
LOC_OS07G06570-cb004,0.21,0.05,2.9,0.63,1.02,1,1.01,0.08,1.12,–,0.51
LOC_OS02G07810-cb001,1.72,2.07,2.29,0.45,0.15,0.03,0.73,0.97,0.6,–,1.44
LOC_OS02G08530-cb003,1.36,1.36,2.26,2.48,0.6,1.28,0.72,2.97,0.37,0.99,5.48
LOC_OS01G21960-cb002,1.38,1.5,4.31,2.25,0.41,0.52,0.61,1.85,0.03,–,3.76
LOC_OS01G70970-cb002,0.43,0.94,2.45,4.68,0.24,0.31,0.31,4.78,-0.01,–,5.08
